Rows were chosen to be rich in hits. Some 1.9% of all compounds tested hit in one or more screens of this group.
BaF3 tox = counter-screen for JAK2V617F inhibitors: parental Ba/F3 viability inhibitors | CellTiter-Glo ATP luminescence | inhibition, % at 5.6 µM | actives 1.1% (n = 220,000);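 active = inhibition above a per-campaign cutoff, the mean inhibition of all tested compounds plus 3 SD, cut at about 27% in these data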;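 also: 0% = DMSO wells and 100% = JAK Inhibitor I control wells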
KLF5 inhibitor = kruppel-like factor 5 inhibition; actives 0.23% (n = 290,000); inhibition, % at 5 µM; AID 1700; DLD-1 KLF5 promoter-luciferase reporter, luminescence;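 active = inhibition above a per-plate limit of that plate's mean compound inhibition plus 3 SD, cut at about 60% in these data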;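 also: 0% = DMSO wells and 100% = LY294002 at 200 µM; higher means less KLF5 promoter-driven luciferase light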
IEC-6 tox = kills IEC-6 intestinal cells in KLF5 counter-screen. inhibition, % at 5 µM. actives 0.78% (n = 290,000). IEC-6 cytotoxicity, luminescence viability; in the data active = inhibition above about 22%;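 also: 0% = plate median of test compound wells and 100% = cytotoxic reference compound wells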
APP 5UTR inh = APP translation inhibition. SH-SY5Y APP 5'UTR-luciferase reporter, luminescence. inhibition, % at 2 µM. actives 0.82% (n = 190,000). AID 1285;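 active = inhibition above a set limit, derived from the sample mean plus 3 SD, cut at about 45% in these data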
Ba/F3 V617F tox = loss of viability in JAK2V617F-driven Ba/F3 cells | Ba/F3 EpoR-JAK2V617F viability, ATP luminescence | actives 1.1% (n = 220,000) | inhibition, % at 5.6 µM;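 active = inhibition above the campaign mean plus 3 SD over all tested compounds, cut at about 24% in these data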;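 also: cytokine-independent growth of Ba/F3 cells driven by EpoR plus mutant JAK2; 0% = DMSO-treated cells and 100% = JAK inhibitor I control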
BaF3 parental 2 = reduces parental Ba/F3 viability, JAK2V617F counter-screen; shares compounds with Ba/F3 V617F tox; CellTiter-Glo luminescence; cells kept alive by added IL-3; inhibition, % at 5.6 µM; actives 31% (n = 580);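 active = cell growth inhibition above the hit limit set in the earlier mutant JAK2 cell screen, cut at about 27% in these data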;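 also: plate controls were DMSO-treated cells for no effect and JAK Inhibitor I control wells for full effect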
JAK2V617F confrm = confirmation: loss of viability in JAK2V617F-dependent Ba/F3 cells; AID 1521; shares compounds with Ba/F3 V617F tox; actives 66% (n = 580); Ba/F3 EpoR-JAK2V617F viability, CellTiter-Glo luminescence; inhibition, % at 5.6 µM;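 active = mean inhibition above the hit cutoff derived in the earlier primary screen, cut at about 25% in these data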;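 also: 0% = DMSO-treated cells and 100% = JAK inhibitor I control wells; higher means lower luminescence from reduced cell ATP and viability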
An asterisk follows results filed as active; · = no result shown.

SMILES	BaF3 tox	KLF5 inhibitor	IEC-6 tox	APP 5UTR inh	Ba/F3 V617F tox	BaF3 parental 2	JAK2V617F confrm
CCCC(=O)NC(c1ccco1)c1cc(Cl)c2cccnc2c1O (stereo unspecified)	4	-17	5	4	7	·	·
CC(=O)c1ccc(N2CCN(C(=O)c3ccc4ccccc4n3)CC2)cc1	11	0	-3	5	76*	-2	-5
CCOc1ccc(C(=O)NCCN2CCCCC2)c(OCC)c1	·	-25	0	·	·	·	·
CCOC(=O)C(C)Oc1cccc2c(=O)n(CC(=O)NCc3ccc(F)cc3)ccc12 (stereo unspecified)	22	34	10	·	29*	62*	97*
COCCNC(=O)c1c[nH]c2ccc(S(=O)(=O)N3CCc4ccccc43)cc2c1=O	13	-1	6	3	67*	83*	86*
COc1cccc(-c2nc(CS(=O)(=O)CC(=O)Nc3cc(OC)ccc3OC)c(C)o2)c1	·	-15	-5	·	·	·	·
CC1CC(C)CN(C(=O)C2CCN(S(=O)(=O)c3ccc4c(c3)CC(C)N4C(=O)C3CC3)CC2)C1 (stereo unspecified)	·	-4	5	·	·	·	·
OC1(c2ccc(OC(F)F)cc2)CSC(=Nc2cccnc2)N1C1CC1 (stereo unspecified)	17	6	9	2	29*	5	31*
O=C(Nc1cccc(S(=O)(=O)N2CCOCC2)c1)C(c1ccccc1)N1CCCCC1 (stereo unspecified)	2	-3	4	-21	-3	·	·
Nc1cccc(C2=Nc3cccc4cccc(c34)N2)c1	7	-2	-6	4	53*	-7	-10
COc1ccc(-n2c(SCC(=O)N/N=C(\C)c3cccnc3)nc3ccccc3c2=O)cc1	-2	2	5	·	-3	·	·
CCOC(=O)c1c(S(=O)(=O)Nc2ccc(F)cc2C)c(C)n(C)c1C	·	-42	2	·	·	·	·
CCCOc1ccc(Cc2nc(N)nc(N)n2)cc1	12	-4	6	1	40*	8	18
COc1cccc2[nH]c3c(Cl)ncnc3c12	5	-20	8	1	-2	·	·
Nc1ccc(Nc2nc(-c3cc4ccccc4oc3=O)cs2)cc1	14	-77	-10	-95	84*	77*	99*
O=C(O)COc1ccccc1/C=C1\SC(=S)N(c2cccnc2)C1=O	-1	-16	6	·	82*	-4	12
COc1cc(/C=C/c2noc(-c3ccccc3O)n2)cc(OC)c1OC	5	-11	-5	-52	-2	·	·
Cc1cc(SCC(=O)Nc2cccc(S(=O)(=O)NC3=NCCCCC3)c2)c(C)cc1Br	1	-11	1	-14	26*	1	31*
CCOc1ccc(C(=O)Nc2ncccc2Cl)cc1	4	-120	5	-42	-1	·	·
COc1ccc(N(C(=O)c2snc(C(N)=O)c2N)C(C(=O)NC2CCCC2)c2cccs2)cc1OC (stereo unspecified)	·	5	3	·	·	·	·
O=C(CCOc1ccccc1)N1CCN(c2ccc(O)cc2)CC1	6	-19	0	·	25*	5	14
CCOC(=O)Cn1c(=O)c2c(nc(Br)n2Cc2ccccc2)n(C)c1=O	2	10	1	-2	-3	·	·
Cc1noc(NS(=O)(=O)c2ccc(NC(=O)NC(C)(C(F)(F)F)C(F)(F)F)cc2)c1C	·	-25	-1	·	·	·	·
O=[N+]([O-])c1ccc(C23CC4CC(CC(O)(C4)C2)C3)cc1	·	-168	-1	·	·	·	·
COC(=O)c1ccc(COc2ccc3ccc(=O)oc3c2)o1	·	-37	3	·	·	·	·
SMILES	BaF3 tox	KLF5 inhibitor	IEC-6 tox	APP 5UTR inh	Ba/F3 V617F tox	BaF3 parental 2	JAK2V617F confrm
O=C(CSc1ccc(-c2ccccc2)nn1)Nc1ccc2c(c1)OCCO2	8	-29	8	-16	46*	-4	-14
c1ccc(-c2nnc3sc(CN4CCc5ccccc54)cn23)cc1	22	14	8	-4	35*	30*	30*
COc1ccc(NC(=O)c2ccccn2)cc1OC	6	-58	0	-44	0	·	·
COc1cccc(C2C(C(=O)c3cccs3)=C(O)C(=O)N2CCN2CCOCC2)c1OC (stereo unspecified)	·	-25	-7	·	·	·	·
COc1cc2c(cc1NC(=O)c1cccc([N+](=O)[O-])c1C)oc1ccccc12	1	-2	6	-8	53*	-5	5
Cc1cc(C)c(C(=O)/C=C/c2cccc3ccccc23)c(=O)[nH]1	0	-20	6	·	-3	·	·
CCc1ccc2oc(C(=O)N3CCN(c4ccc(OC)cc4)CC3)cc(=O)c2c1	·	-18	4	·	·	·	·
COc1cc(/C=N/NC(=O)C(=O)/C=C2\NC3(CCCC3)Cc3ccccc32)ccc1O	4	-8	4	-9	-2	·	·
Cc1cc(NC(=O)c2sccc2C)n(-c2nc3ccccc3[nH]2)n1	3	-26	-10	8	84*	-5	-4
CCOC(=O)/C=C/S(=O)(=O)c1ccc(NC(C)=O)cc1	4	-15	5	74*	58*	21	24*
Cc1ccc(NC(=S)N2CCN(C3CCCCC3)CC2)cc1	7	-13	-7	-6	61*	24	40*
Clc1ccc(CSc2nnc(-c3ccc4c(c3)OCO4)o2)cc1	5	-37	-2	4	-3	·	·
O=S(=O)(CCSc1nc2ccccc2s1)c1nc2ccccc2s1	-2	-9	4	30	40*	36*	100*
Cc1nn(-c2ccccc2)c(C)c1NC(=O)COc1ccc2ccccc2c1	4	9	2	-3	90*	-5	-5
COc1ccc(Cl)cc1C(=O)NNC(=O)CSc1nnnn1C	1	-8	-3	-18	-4	·	·
O=C(c1cnc2ccc3ccccc3c2c1)c1cc(F)ccc1O	16	-6	3	·	26*	18	39*
CCN1C(=O)c2ccc(C(=O)Nc3ccc(O)cc3C)cc2C1=O	·	5	6	·	·	·	·
CCc1ccc(C(O)(c2ccccc2OC)C(CN2CCOCC2)c2ccccc2)cc1 (stereo unspecified)	6	-6	7	-14	-2	·	·
CN1CCN(C(=S)Nc2ccc(Cl)cc2)CC1	14	-33	-8	-16	27*	23	46*
CCOc1cc(C#N)c(NC(=O)c2ccco2)cc1OCC	15	23	21	-12	39*	17	24*
Cc1[nH]c(=O)nc2c1CCC2	0	-15	2	-20	30*	-7	-10
O=C1N/C(=C\c2ccccc2)c2ccccc21	20	-9	16	-39	38*	27	45*
CCN(CC)S(=O)(=O)c1cccc(C(=O)N[C@H](C(=O)Nc2nc3ccc(F)cc3s2)C(C)C)c1	1	-5	8	-17	66*	-1	13
